# Hit rate of the full screen: of about 190,000 compounds, about 1,900 (1%) were called active.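 Rule for the calls: active = percentage of spot-positive cells more than 3 SD above its plate mean, without a fluorescence outlier flag or 80% toxicity; inconclusive = no clear call, values can overlap the other calls; inactive = the rest.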 Only a selection was taken, and actives are over-represented in it overall.
# Assay: autophagy modulators in MEF cells, primary screen, imaging, high-content, MEF GFP-LC3 (AID 463193);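 for % cells with GFP-LC3 spots: spot-positive cell cutoff set from DMSO-treated cells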;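 for toxicity: cell loss after 18 h compound exposure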
# Details: MEF GFP-LC3 puncta imaging, at 10 µM; % cells with GFP-LC3 spots: stronger effect = higher value; toxicity: measured here: cell loss, nuclei count
SMILES,% cells with GFP-LC3 spots,toxicity
CCCOC(=O)c1[nH]c2c(c1C)C(=O)CC(c1cccs1)C2 (stereo unspecified),19% (active),63%
CCC(=O)c1ccc(OCC(O)CN2CC(C)OC(C)C2)cc1 (stereo unspecified),5.51% (inactive),-8.47%
CCN1C(=O)/C(=C\N2CCN(c3ccccc3)CC2)SC1=S,1.26% (inactive),-4.66%
N=c1c2c(-c3ccccc3)c(-c3ccccc3)oc2ncn1Cc1ccco1,5.09% (inactive),-0.176%
COc1cccc2cc(S(=O)(=O)c3ccc(C)cc3)/c(=N/NS(=O)(=O)c3ccc(C)cc3)oc12,5.62% (inactive),3.69%
COc1ccc(NC(=O)CN(C)CC(=O)Nc2cccc(C(F)(F)F)c2)cc1,2.37% (inactive),1.34%
CCOC(=O)N1CCN(S(=O)(=O)c2ccc(C(=O)Nc3ccc(F)cc3F)cc2)CC1,13.1% (active),35.6%
O=C(NNC1CC(=O)N(c2cccc(Cl)c2)C1=O)c1cccnc1 (stereo unspecified),14.6% (inactive),-11.8%
COc1cccc(C(=O)Nc2ccc(N3CCCC3)cc2)c1,41.2% (active),21.3%
N#C/C(=C/c1ccc(N2CCCCC2)o1)C(=O)NCCc1c[nH]c2ccccc12,95% (active),-16.4%
O=C(Cn1cnc2c(nnn2Cc2ccc(F)cc2)c1=O)NCc1ccc2c(c1)OCO2,2.36% (inactive),-2.24%
O=C(NCCOc1ccccc1F)Nc1ccc(Br)cc1,8.91% (inactive),10.2%
O=C(NCC(=O)N(CC1CCCO1)C(C(=O)NC1CCCCC1)c1ccccc1)c1ccco1 (stereo unspecified),0.515% (inactive),-9.95%
Cc1ccc(-n2c(O)c(C=Nc3ccc(S(=O)(=O)Nc4ncccn4)cc3)c3ccccc3c2=O)cc1C,3.56% (inactive),-8.78%
C(=N\N1CCN(c2ccccn2)CC1)/C1=C(N2CCOCC2)C(=C/c2ccccc2)/CC1,21.9% (inactive),10.4%
CSc1nc(N)c(C#N)c(-c2ccccc2Cl)c1C#N,1.32% (inactive),7.01%
CC(C)OC(=O)C(C#N)c1nc2ccccc2nc1N1CCN(Cc2ccccc2)CC1 (stereo unspecified),41.3% (active),2.68%
Cc1ccc(SC(C)C(=O)NCc2ccc(F)cc2)cc1 (stereo unspecified),0.143% (inactive),-15%
CC1(C)CC(=O)c2ccc(O)cc2O1,1.01% (inactive),7.65%
C/C(=N\NC(=O)c1cc2c(s1)CCC(C)C2)c1cccnc1 (stereo unspecified),17.7% (inactive),-0.909%
CCC(C)(C)NC(=O)/C=C/c1cc(OC)c(OC)c(S(=O)(=O)N2CCc3ccccc32)c1,11.3% (inactive),20%

SMILES,% cells with GFP-LC3 spots,toxicity
Nc1nc(SCC(=O)N2CCN(S(=O)(=O)c3ccc(Cl)cc3)CC2)n[nH]1,1.97% (inactive),-0.836%
Cc1cc(C)c2c(n1)nn1c(N3CCOCC3)cc(C)nc21,8.07% (inactive),5.9%
Cn1c(-c2ccc(F)cc2)cnc1SCC(=O)NNC(=O)Cc1ccccc1,2.62% (inactive),-10.5%
O=C(CCl)N(Cc1cccc([N+](=O)[O-])c1)c1cccc(Cl)c1,60.8% (active),58.5%
COc1ccc(C(CC(=O)Nc2ccc(C)cc2)NC(=O)C(F)(F)F)cc1 (stereo unspecified),6.89% (inactive),-5.77%
Cc1cc(C)c(S(=O)(=O)NCCCN2CCOCC2)cc1Br,19.8% (active),9.5%
CC(Nc1nc(N2CCCC2)nc2ccccc12)c1ccccc1 (stereo unspecified),13.8% (active),-2.79%
COC(=O)NNC1=CC(=O)CC(C)(C)C1,0.796% (inactive),-6.02%
CCCC(=O)NC(=S)Nc1ccc(CN2CCOCC2)cc1,10.3% (inactive),-3.3%
CCNC(=O)COc1cc(C)c(Br)c(C)c1,22.5% (inactive),9.49%
COc1ccc(CCn2nnnc2C(c2ccccc2)N2CCN(C)CC2)cc1OC (stereo unspecified),22.3% (inactive),-9.31%
COc1ccc(N2CCN(c3ccc([N+](=O)[O-])nc3)CC2)cc1,7.77% (inactive),4.08%
CCCOc1ccc(NC(=O)C2OC3OC(C)(C)OC3C3OC(C)(C)OC23)cc1 (stereo unspecified),19.1% (active),-25.3%
CCOc1cccc(OCCCOc2cccc3cccnc23)c1,3.63% (inactive),-4.48%
N#C/C(=C(/O)Cc1cccc2ccccc12)c1nc2ccccc2s1,0.484% (inactive),-0.84%
CCc1nnc(NS(=O)(=O)c2ccc(NS(=O)(=O)c3ccccc3)cc2)s1,1.63% (inactive),20.8%
COc1ccc(S(=O)(=O)Nc2c(C)n(C)n(-c3ccccc3)c2=O)cc1,4.67% (inactive),4.21%
CCC(C)(C)NC(=O)C(c1ccccn1)N(C(=O)c1csnn1)c1ccccc1 (stereo unspecified),3.17% (inactive),14.8%
CN(c1ccc2nc3ccccc3c(=O)n2n1)C1CCCCC1,14.8% (inactive),11.6%
O=C1CCC(=O)N1c1ccc(NCCc2ccccc2F)c([N+](=O)[O-])c1,1.23% (inactive),31.5%
COc1ccc(NC(=O)C(Br)C(C)C)cc1 (stereo unspecified),14.9% (inactive),8.32%

SMILES,% cells with GFP-LC3 spots,toxicity
O=C(NC(Nc1nc2ccc([N+](=O)[O-])cc2s1)(C(F)(F)F)C(F)(F)F)c1ccccc1,31.8% (active),57.9%
O=C(c1cccc([N+](=O)[O-])c1)N1CCN(C(=O)c2ccco2)CC1,0.295% (inactive),7.8%
CCOC(=O)CC(=O)CSc1nc(-c2ccccc2)cc(-c2ccc(Cl)cc2)c1C#N,3.63% (inactive),-4.4%
CC(=O)c1ccc(N=C2SCCCN2C(=O)C2CCCCC2)cc1,1.47% (inactive),-1.61%
CCN(CC)S(=O)(=O)c1ccc(Cl)c(C(=O)NC(C)C(c2cccs2)N2CCCC2)c1 (stereo unspecified),1.61% (inactive),7.32%
CCc1ccc2c(c1)C1(NN=C(c3ccccc3)S1)C(=O)N2 (stereo unspecified),24.9% (active),40.3%
Cn1c(SCC(=O)N2CCCc3ccccc32)nc2ccccc2c1=O,11.1% (active),28.2%
CCc1nnc(NS(=O)(=O)c2ccc(NC(=S)NC(=O)c3cccs3)cc2)s1,5.87% (inactive),-9.89%
Nc1[nH]c(=S)nc2nc(-c3ccccc3)c(-c3ccccc3)nc12,14.2% (inactive),22.7%
Cc1ccc(S(=O)(=O)NCCN2CCOCC2)cc1C,1.8% (inactive),15.4%
Cc1nc2ccccc2cc1O,1.86% (inactive),-9.74%
CN(C)Cc1ccccc1C1(O)c2ccccc2CSc2ccccc21 (stereo unspecified),12% (active),-6.62%
COc1ccc(CC(=O)Nc2ccc(C(=O)NC(C)(C)C)cc2)cc1,6.06% (inactive),-0.0115%
CCN1C(=O)/C(=c2\s/c(=C3\Sc4ccccc4N3C)c(=O)n2C)N(C)C1=S,1.17% (inactive),19.3%
O=C(/C=C/c1ccc(F)cc1)Nc1cccc(S(=O)(=O)Nc2cccc(C(F)(F)F)c2)c1,3.21% (inactive),11.4%
CCCc1[nH]nc2c1C(c1c(C)nn(-c3ccccc3)c1Cl)C(C#N)=C(N)O2 (stereo unspecified),16.1% (inactive),24.7%
Cn1c(=O)c([N+](=O)[O-])c(Oc2ccccc2)c2ccccc21,0.277% (inactive),-4.02%
Cc1ccc(NC(=O)C(=O)NCc2ccc(/C=N/NC(=O)c3c(C)nc4cc(C)ccn34)o2)cc1,7.6% (inactive),-9.46%
Cc1ccc(-c2nnc(-c3ccc(NC(=O)c4cccs4)cc3)o2)cc1,9.58% (inactive),-19.8%
Cc1cc(C)cc(NC(=S)NCCCN2CCOCC2)c1,12.3% (inactive),-2.96%
CCN1C(=O)/C(=C\N2CCN(c3cccc(Cl)c3)CC2)SC1=S,4.39% (active),13.1%

SMILES,% cells with GFP-LC3 spots,toxicity
CC(C)NC(=O)NCCCCCCS(C)=O (stereo unspecified),22.5% (inactive),23.6%
Cc1cccc(OCCNC(=S)NC(=O)c2cccnc2)c1,4.78% (inactive),1.96%
COc1cccc(CN(C)CC(=O)Nc2sc3c(c2C#N)CCC3)c1,6.72% (inactive),-31.4%
COC(=O)c1c(C)[nH]c(C)c1-c1ccc([N+](=O)[O-])cc1,18.2% (inactive),38.9%
Cc1cn(C)c(=O)n(C)c1=O,8.58% (inactive),10.3%
Cc1ccc(-n2c(C)cc(/C=N/Nc3ccc([N+](=O)[O-])cn3)c2C)c(C)c1,52% (active),-31.7%
CCOc1ccc(CN2CCN(Cc3ccc(C)o3)CC2CCO)cc1 (stereo unspecified),0.14% (inactive),-9.23%
CCN1CCN(C(=O)c2ccc(CN(c3ccc(C)c(C)c3)S(C)(=O)=O)cc2)CC1,5.04% (inactive),-26.7%
CSc1nc2ccccc2c(=O)n1Cc1ccc(F)cc1,35.2% (active),0.835%
Cc1cc([N+](=O)[O-])nn1CCCC(=O)Nc1cccnc1Cl,8.6% (inactive),1.08%
COc1ccc(N2CCN(c3ccc([N+](=O)[O-])cc3Cl)CC2)cc1,3.9% (inactive),14.4%
CCc1cc(Br)ccc1NC(=O)C1CCCO1 (stereo unspecified),2.25% (inactive),-4.23%
Cc1ccc2nc(-c3ccccn3)cc(C(=O)Nc3ccc4c(c3)OCO4)c2c1,4.19% (inactive),13.2%
COc1cc2c(cc1OC)CC1(CCCCC1)N=C2,0.564% (inactive),-2.01%
O=C(O)CSCC(=O)Nc1cccc(C(F)(F)F)c1,6.64% (inactive),0%
Cc1c(/C=N\NC(=O)c2cc3ccccc3o2)c2ccccc2n1C,7.46% (active),40.9%
N#C/C(=C\C1=C(N2CCOCC2)C(=C\c2ccccc2)/CC1)C(=O)Nc1ccccc1F,94.8% (active),9.15%
Cn1c(N)c(C(=O)COC(=O)c2cnc(Cl)c(Cl)c2)c(=O)n(C)c1=O,0.712% (inactive),15.7%
CN1CCN(NC(=O)c2ccc(S(=O)(=O)N3CCCCCC3)cc2)CC1,1.83% (inactive),28%
O=c1nc2s/c(=C\c3ccco3)c(=O)n2nc1Cc1ccccc1,1.32% (inactive),-3.5%
